Results filed as inconclusive are left out. The source made the active and inactive calls. Calls follow the shape of the dose curve; as a rule, active = well fitted curve in the direction sought with a large enough effect; inconclusive = small, poorly fitted or top-dose-only effect, or another doubt; inactive = no such curve, though single readings can be large; an effect the other way counts as inactive or inconclusive.
How the values were obtained:
HeLa = experiment: Primary qHTS to identify gynecologic anti-cancer compounds using libraries of approved drugs and bioactive compounds (AID 1345084); settings: Gynecologic cancer cell panel viability, ATPlite luminescence, 48 h; series mostly up to 57.5 µM; also: nearly all actives have a fitted effect of over 55% in size
In short: (§1)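 Five-concentration response, 48 h; readout is ATP-driven luciferase luminescence.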

Hek293T = experiment: as above; settings: Gynecologic cancer cell panel viability, ATPlite luminescence, 48 h, control line for the selectivity index; series mostly up to 57.5 µM
In short: as §1

JEG-3 = experiment: as above; settings: Gynecologic cancer cell panel viability, ATPlite luminescence, 48 h; series mostly up to 57.5 µM
In short: as §1

OV90 = experiment: as above; settings: Gynecologic cancer cell panel viability, ATPlite luminescence, 48 h; series mostly up to 57.5 µM
In short: as §1

PA-1 = experiment: as above; settings: Gynecologic cancer cell panel viability, ATPlite luminescence, 48 h; series mostly up to 57.5 µM
In short: as §1

SKOV3 = experiment: as above; settings: Gynecologic cancer cell panel viability, ATPlite luminescence, 48 h; series mostly up to 57.5 µM
In short: as §1

Tov-21-G = experiment: as above; settings: Gynecologic cancer cell panel viability, ATPlite luminescence, 48 h; series mostly up to 57.5 µM
In short: as §1

Tov112D = experiment: as above; settings: Gynecologic cancer cell panel viability, ATPlite luminescence, 48 h; series mostly up to 57.5 µM
In short: as §1

[1] = Drug repurposing screens with cells derived from glioblastoma tumor samples (AID 1345199); settings: GBM patient neurospheres viability, ATP luminescence, 48 h; also: nearly all actives have a fitted effect of over 40% in size
In short: (§2)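 Primary testing used CD133+ neurospheres from four GBM patients, seven concentrations, 48 h exposure and ATP-based viability; confirmation added three slower-growing patient lines.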

astro = experiment: as above; settings: viability, ATP luminescence, 48 h; series mostly up to 45.9 µM
In short: as §2

[2] = at 45.9 µM (top of the series), tumour line B
[3] = at 20 µM (top of the series), tumour line C
[4] = at 21.2 µM (top of the series), tumour line B
[5] = at 21.2 µM (top of the series), tumour line D
[6] = at 21.3 µM (top of the series), tumour line A
[7] = at 45.9 µM (top of the series), tumour line D
[8] = at 46.1 µM (top of the series), tumour line C
[9] = at 91.6 µM (top of the series), tumour line B
[10] = at 46 µM (top of the series), tumour line A
% is scaled to controls: 0 for no effect and ±100 for the full control effect; potency is read from the fitted curve at half-maximal effect.

CC(C)Cn1cnc2c(N)nc3ccccc3c21
inactive: Potency (HeLa) | Potency (Hek293T) | Potency (JEG-3) | Potency (OV90) | Potency (PA-1) | Potency (SKOV3) | Potency (Tov-21-G) | Potency (Tov112D) | activity, negative = cell killing [1, 2] -23.5%

NS(=O)(=O)c1cc2c(cc1Cl)NC(C(Cl)Cl)NS2(=O)=O (stereo unspecified)
inactive: Potency (HeLa) | Potency (Hek293T) | Potency (JEG-3) | Potency (OV90) | Potency (PA-1) | Potency (SKOV3) | Potency (Tov-21-G) | Potency (Tov112D) | activity, negative = cell killing [1, 3] 6.84% | activity, negative = cell killing [1, 4] -4.6% | activity, negative = cell killing [1, 5] -11.1% | activity, negative = cell killing [1, 6] -6.45% | Potency (astro)

COCCCOc1cc(C[C@@H](C[C@H](N)[C@@H](O)C[C@H](C(=O)NCC(C)(C)C(N)=O)C(C)C)C(C)C)ccc1OC
inactive: Potency (HeLa) | Potency (Hek293T) | Potency (JEG-3) | Potency (OV90) | Potency (PA-1) | Potency (SKOV3) | Potency (Tov-21-G) | Potency (Tov112D) | activity, negative = cell killing [1, 2] 9.07% | activity, negative = cell killing [1, 7] 12.6% | activity, negative = cell killing [1, 8] 3% | Potency (astro)

CS(=O)(=O)c1ccc([C@@H](O)[C@@H](CO)NC(=O)C(Cl)Cl)cc1
inactive: Potency (HeLa) | Potency (Hek293T) | Potency (JEG-3) | Potency (OV90) | Potency (PA-1) | Potency (SKOV3) | Potency (Tov112D) | activity, negative = cell killing [1, 3] -12.8% | activity, negative = cell killing [1, 4] -9.12% | activity, negative = cell killing [1, 5] -24.7% | activity, negative = cell killing [1, 6] -19.8% | Potency (astro)

Cc1onc(-c2ccccc2Cl)c1C(=O)N[C@@H]1C(=O)N2[C@@H]1SC(C)(C)[C@@H]2C(=O)O
inactive: Potency (HeLa) | Potency (Hek293T) | Potency (JEG-3) | Potency (OV90) | Potency (PA-1) | Potency (SKOV3) | Potency (Tov-21-G) | Potency (Tov112D) | activity, negative = cell killing [1, 3] 1.94% | activity, negative = cell killing [1, 4] -1.92% | activity, negative = cell killing [1, 5] -24.2% | Potency (astro)

CC(C)(C)NC(=O)[C@H]1CC[C@H]2[C@@H]3CC[C@H]4NC(=O)C=C[C@]4(C)[C@H]3CC[C@]12C
active: Potency (SKOV3) 12600 nM
inactive: Potency (HeLa) | Potency (Hek293T) | Potency (JEG-3) | Potency (PA-1) | Potency (Tov-21-G) | Potency (Tov112D) | activity, negative = cell killing [1, 3] -3.62% | activity, negative = cell killing [1, 4] -10.8% | activity, negative = cell killing [1, 5] -2.64% | activity, negative = cell killing [1, 6] -15% | Potency (astro)

S=P(N1CC1)(N1CC1)N1CC1
inactive: Potency (HeLa) | Potency (Hek293T) | Potency (JEG-3) | Potency (PA-1) | Potency (SKOV3) | Potency (Tov-21-G) | Potency (Tov112D) | activity, negative = cell killing [1, 2] -13.6% | activity, negative = cell killing [1, 7] -2.85% | activity, negative = cell killing [1, 8] -0.68% | activity, negative = cell killing [1, 9] -15.1% | activity, negative = cell killing ([1]; at 91.6 µM (top of the series), tumour line D) -14.2% | activity, negative = cell killing ([1]; at 99.2 µM (top of the series), tumour line C) -13% | Potency (astro)

CCOc1cc(N)c(Cl)cc1C(=O)NCC1CN(Cc2ccc(F)cc2)CCO1 (stereo unspecified)
active: Potency ([1]; tumour line A) 11200 nM
inactive: Potency (HeLa) | Potency (Hek293T) | Potency (JEG-3) | Potency (SKOV3) | Potency (Tov-21-G) | Potency (Tov112D) | activity, negative = cell killing [1, 2] -18.6% | activity, negative = cell killing [1, 8] 4.16% | Potency (astro)

CNS(=O)(=O)Cc1ccc2[nH]cc(CCN(C)C)c2c1
inactive: Potency (HeLa) | Potency (Hek293T) | Potency (JEG-3) | Potency (OV90) | Potency (PA-1) | Potency (Tov-21-G) | Potency (Tov112D) | activity, negative = cell killing [1, 2] 2.54% | activity, negative = cell killing [1, 7] -2.5% | activity, negative = cell killing [1, 10] -14% | activity, negative = cell killing [1, 8] 0.932%

CN(CCOc1ccc(CC2SC(=O)NC2=O)cc1)c1ccccn1 (stereo unspecified)
inactive: Potency (HeLa) | Potency (Hek293T) | Potency (JEG-3) | Potency (PA-1) | Potency (SKOV3) | Potency (Tov-21-G) | Potency (Tov112D) | activity, negative = cell killing [1, 2] -18.3% | activity, negative = cell killing [1, 7] -26.6% | activity, negative = cell killing [1, 10] -36.2% | activity, negative = cell killing [1, 8] 15.3%

COc1ccc(-c2ccc3cc(C(=O)O)ccc3c2)cc1C12CC3CC(CC(C3)C1)C2
inactive: Potency (HeLa) | Potency (Hek293T) | Potency (JEG-3) | Potency (OV90) | Potency (PA-1) | Potency (SKOV3) | Potency (Tov-21-G) | Potency (Tov112D) | Potency (astro)

COc1cc2ncnc(Nc3cccc(Cl)c3)c2cc1OC
inactive: Potency (HeLa) | Potency (Hek293T) | Potency (JEG-3) | Potency (OV90) | Potency (PA-1) | Potency (Tov-21-G) | Potency (Tov112D)

O=C(N[C@H](CO)[C@H](O)c1ccc([N+](=O)[O-])cc1)C(Cl)Cl
inactive: Potency (HeLa) | Potency (Hek293T) | Potency (JEG-3) | Potency (PA-1) | Potency (SKOV3) | Potency (Tov112D) | activity, negative = cell killing [1, 2] -13.1% | activity, negative = cell killing [1, 10] -46.2% | activity, negative = cell killing [1, 8] -18.2% | activity, negative = cell killing [1, 9] -17.6%

CCN[C@H]1C[C@H](C)S(=O)(=O)c2sc(S(N)(=O)=O)cc21
inactive: Potency (HeLa) | Potency (Hek293T) | Potency (JEG-3) | Potency (OV90) | Potency (PA-1) | Potency (SKOV3) | Potency (Tov-21-G) | Potency (Tov112D) | activity, negative = cell killing [1, 2] -1.09% | activity, negative = cell killing [1, 7] 3.44% | activity, negative = cell killing [1, 8] -27% | Potency (astro)

O=C(O)c1cccnc1
inactive: Potency (HeLa) | Potency (Hek293T) | Potency (JEG-3) | Potency (OV90) | Potency (PA-1) | Potency (SKOV3) | Potency (Tov-21-G) | Potency (Tov112D) | activity, negative = cell killing [1, 2] -10% | activity, negative = cell killing [1, 7] -8.9% | activity, negative = cell killing [1, 8] -28.3% | Potency (astro)

CC(C)C[C@H](NC(=O)[C@H](CCc1ccccc1)NC(=O)CN1CCOCC1)C(=O)N[C@@H](Cc1ccccc1)C(=O)N[C@@H](CC(C)C)C(=O)[C@@]1(C)CO1
active: Potency (HeLa) 794 nM | Potency (Hek293T) 251 nM | Potency (OV90) 251 nM | Potency (PA-1) 89.1 nM | Potency (SKOV3) 251 nM | Potency (Tov-21-G) 251 nM | Potency (Tov112D) 708 nM | Potency (astro) 708 nM
inactive: Potency (JEG-3)

COc1ccc(C(=O)CC(=O)c2ccc(C(C)(C)C)cc2)cc1
inactive: Potency (HeLa) | Potency (Hek293T) | Potency (JEG-3) | Potency (OV90) | Potency (PA-1) | Potency (SKOV3) | Potency (Tov-21-G) | Potency (Tov112D) | activity, negative = cell killing [1, 7] -26.5% | activity, negative = cell killing [1, 8] 3.24% | Potency (astro)
